Measurements: PubChem BioAssay (NCATS)
Several values for one entry are separate records, joined by “and”; a condition that tells them apart may be missing. Equal entries are not always repeated. Records with an inconclusive call do not appear. Activity calls are given as the source filed them. Unless noted, calls follow the shape of the dose curve; as a rule, active = well fitted curve in the direction sought with a large enough effect; inconclusive = small, poorly fitted or top-dose-only effect, or another doubt; inactive = no such curve, though single readings can be large; an effect the other way counts as inactive or inconclusive.

Legend:
[1] = tested on: C33A; test: Primary qHTS to identify gynecologic anti-cancer compounds using libraries of approved drugs and bioactive compounds (AID 1345084); conditions: Gynecologic cancer cell panel viability, ATPlite luminescence, 48 h; series mostly up to 57.5 µM; also: % is scaled to controls: 0 for no effect and ±100 for the full control effect; nearly all actives have a fitted effect of over 55% in size
In short: (§1)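 Cell viability after 48 h drug treatment, ATPlite luminescence readout; five doses.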

[2] = tested on: CAOV3; test: as above; conditions: Gynecologic cancer cell panel viability, ATPlite luminescence, 48 h; series mostly up to 57.5 µM
In short: as §1

[3] = tested on: CASKI; test: as above; conditions: Gynecologic cancer cell panel viability, ATPlite luminescence, 48 h; series mostly up to 57.5 µM
In short: as §1

[4] = tested on: Es-2; test: as above; conditions: Gynecologic cancer cell panel viability, ATPlite luminescence, 48 h; series mostly up to 57.5 µM
In short: as §1

[5] = tested on: HeLa; test: as above; conditions: Gynecologic cancer cell panel viability, ATPlite luminescence, 48 h; series mostly up to 57.5 µM
In short: as §1

[6] = tested on: Hek293T; test: as above; conditions: Gynecologic cancer cell panel viability, ATPlite luminescence, 48 h, control line for the selectivity index; series mostly up to 57.5 µM
In short: as §1

[7] = tested on: JEG-3; test: as above; conditions: Gynecologic cancer cell panel viability, ATPlite luminescence, 48 h; series mostly up to 57.5 µM
In short: as §1

[8] = tested on: OV90; test: as above; conditions: Gynecologic cancer cell panel viability, ATPlite luminescence, 48 h; series mostly up to 57.5 µM
In short: as §1

[9] = tested on: PA-1; test: as above; conditions: Gynecologic cancer cell panel viability, ATPlite luminescence, 48 h; series mostly up to 57.5 µM
In short: as §1

[10] = tested on: SKOV3; test: as above; conditions: Gynecologic cancer cell panel viability, ATPlite luminescence, 48 h; series mostly up to 57.5 µM
In short: as §1

[11] = tested on: Tov-21-G; test: as above; conditions: Gynecologic cancer cell panel viability, ATPlite luminescence, 48 h; series mostly up to 57.5 µM
In short: as §1

[12] = tested on: Tov112D; test: as above; conditions: Gynecologic cancer cell panel viability, ATPlite luminescence, 48 h; series mostly up to 57.5 µM
In short: as §1

[13] = Drug repurposing screens with cells derived from glioblastoma tumor samples (AID 1345199); conditions: GBM patient neurospheres viability, ATP luminescence, 48 h; also: % is scaled to controls: 0 for no effect and ±100 for the full control effect; nearly all actives have a fitted effect of over 40% in size
In short: (§2)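 Primary testing used CD133+ neurospheres from four GBM patients, seven concentrations, 48 h exposure and ATP-based viability; confirmation added three slower-growing patient lines.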

[14] = tested on: astro; test: as above; conditions: viability, ATP luminescence, 48 h; series mostly up to 45.9 µM
In short: as §2

[15] = target: Nuclear receptor subfamily 1 group I member 2 (Rattus norvegicus) (UniProt Q9R1A7); test: qHTS assay for small molecule activators of the rat pregnane X receptor (rPXR) signaling pathway (AID 651751; call rule not given here; also: 0% is about no effect); conditions: rPXR reporter cells, luciferase (One-Glo), 24 h
Chain of Nuclear receptor subfamily 1 group I member 2 (Rattus norvegicus) (Q9R1A7 whole entry, looked up): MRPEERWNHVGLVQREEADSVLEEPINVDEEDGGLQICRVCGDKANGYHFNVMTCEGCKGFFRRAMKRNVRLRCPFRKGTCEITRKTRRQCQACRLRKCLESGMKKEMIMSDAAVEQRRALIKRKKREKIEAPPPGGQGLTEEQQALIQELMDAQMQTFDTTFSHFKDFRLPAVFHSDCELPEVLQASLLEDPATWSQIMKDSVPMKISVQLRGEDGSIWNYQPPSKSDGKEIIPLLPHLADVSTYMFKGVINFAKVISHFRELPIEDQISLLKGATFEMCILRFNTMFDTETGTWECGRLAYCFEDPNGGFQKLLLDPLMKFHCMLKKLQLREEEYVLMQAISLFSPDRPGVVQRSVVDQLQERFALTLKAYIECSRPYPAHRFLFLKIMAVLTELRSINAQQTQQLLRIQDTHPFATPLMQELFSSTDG

[16] = qHTS assay for small molecule activators of the human pregnane X receptor (PXR) signaling pathway (AID 720659; call rule not given here; also: 0% is about no effect)
[17] = at 45.9 µM (top of the series), tumour line B
[18] = at 45.9 µM (top of the series), tumour line D
[19] = at 46.1 µM (top of the series), tumour line C
[20] = at 20 µM (top of the series), tumour line C
[21] = at 21.2 µM (top of the series), tumour line B
[22] = at 21.2 µM (top of the series), tumour line D
[23] = at 46 µM (top of the series), tumour line A
[24] = at 21.3 µM (top of the series), tumour line A

NC(=O)N1c2ccccc2CC(=O)c2ccccc21
inactive: Potency [1] | Potency [2] | Potency [3] | Potency [4] | Potency [5] | Potency [6] | Potency [7] | Potency [8] | Potency [9] | Potency [10] | Potency [11] | Potency [12] | activity, negative = cell killing [13, 17] -29.6% | activity, negative = cell killing [13, 18] -1.67% | activity, negative = cell killing [13, 19] -9.41% | Potency [14]

O=C(O)c1cn(C2CC2)c2cc(N3CCNCC3)c(F)cc2c1=O
inactive: Potency [1] | Potency [2] | Potency [3] | Potency [4] | Potency [5] | Potency [6] | Potency [7] | Potency [8] | Potency [9] | Potency [10] | Potency [11] | Potency [12] | activity, negative = cell killing [13, 20] -4.75% | activity, negative = cell killing [13, 21] -18.6% | activity, negative = cell killing [13, 22] 4.14% | Potency [14]

CC(C)(C#N)c1cc(Cn2cncn2)cc(C(C)(C)C#N)c1
inactive: Potency [1] | Potency [2] | Potency [3] | Potency [4] | Potency [5] | Potency [6] | Potency [7] | Potency [8] | Potency [9] | Potency [10] | Potency [11] | activity, negative = cell killing [13, 17] -13.4% | activity, negative = cell killing [13, 18] -8.79% | activity, negative = cell killing [13, 19] -3.92%

CN1CCN(c2c(F)cc3c(=O)c(C(=O)O)cn4c3c2OCN4C)CC1
inactive: Potency [1] | Potency [2] | Potency [3] | Potency [4] | Potency [5] | Potency [6] | Potency [7] | Potency [8] | Potency [9] | Potency [10] | Potency [11] | Potency [12] | activity, negative = cell killing [13, 17] 0.422% | activity, negative = cell killing [13, 18] -17.1% | activity, negative = cell killing [13, 23] -24% | activity, negative = cell killing [13, 19] 18% | Potency [14]

Nc1ccc(S(=O)(=O)Nc2ccccn2)cc1
inactive: Potency [1] | Potency [2] | Potency [3] | Potency [4] | Potency [5] | Potency [6] | Potency [7] | Potency [8] | Potency [9] | Potency [10] | Potency [11] | Potency [12] | activity, negative = cell killing [13, 20] -7.01% | activity, negative = cell killing [13, 21] 0.146% | activity, negative = cell killing [13, 22] 5.31% | activity, negative = cell killing [13, 24] -9.41% | Potency [14]

O=C(O)c1cc(=O)[nH]c(=O)[nH]1
inactive: Potency [1] | Potency [2] | Potency [3] | Potency [4] | Potency [5] | Potency [6] | Potency [7] | Potency [8] | Potency [9] | Potency [10] | Potency [11] | Potency [12] | activity, negative = cell killing [13, 17] -3.6% | activity, negative = cell killing [13, 18] 11.2% | activity, negative = cell killing [13, 23] -24.7% | activity, negative = cell killing [13, 19] -0.704% | Potency [14] | max response [15] -3.54% | outcome [16]

CC1=NN(c2ccccc2)C(=O)C1
inactive: Potency [1] | Potency [2] | Potency [3] | Potency [4] | Potency [5] | Potency [6] | Potency [7] | Potency [8] | Potency [9] | Potency [10] | Potency [11] | Potency [12] | activity, negative = cell killing [13, 17] -3.42% | activity, negative = cell killing [13, 18] -8.39% | activity, negative = cell killing [13, 23] -29.7% | activity, negative = cell killing [13, 19] -6.42% | Potency [14] | max response [15] 3.89% and 0.779%

CS(=O)(=O)c1ccc([C@@H](O)[C@@H](CO)NC(=O)C(Cl)Cl)cc1
inactive: Potency [1] | Potency [2] | Potency [3] | Potency [4] | Potency [5] | Potency [6] | Potency [7] | Potency [8] | Potency [9] | Potency [10] | Potency [12] | activity, negative = cell killing [13, 20] -12.8% | activity, negative = cell killing [13, 21] -9.12% | activity, negative = cell killing [13, 22] -24.7% | activity, negative = cell killing [13, 24] -19.8%

O=C(O)CSCC(=O)NC1CCSC1=O (configuration not stated)
inactive: Potency [1] | Potency [2] | Potency [3] | Potency [4] | Potency [5] | Potency [6] | Potency [7] | Potency [8] | Potency [9] | Potency [10] | Potency [11] | Potency [12] | activity, negative = cell killing [13, 17] -7.24% | activity, negative = cell killing [13, 19] 18.1% | Potency [14]

CCCc1cc(C(N)=S)ccn1
inactive: Potency [1] | Potency [2] | Potency [3] | Potency [4] | Potency [5] | Potency [6] | Potency [7] | Potency [8] | Potency [9] | Potency [10] | Potency [11] | Potency [12] | activity, negative = cell killing [13, 17] -7.71% | activity, negative = cell killing [13, 18] -14.3% | activity, negative = cell killing [13, 19] 5.43% | Potency [14]

CCn1cc(C(=O)O)c(=O)c2cc(F)c(N3CCNCC3)nc21
inactive: Potency [1] | Potency [2] | Potency [3] | Potency [4] | Potency [5] | Potency [6] | Potency [7] | Potency [8] | Potency [9] | Potency [10] | Potency [11] | Potency [12] | activity, negative = cell killing [13, 20] -1.66% | activity, negative = cell killing [13, 21] -1.31% | activity, negative = cell killing [13, 22] -17.3% | activity, negative = cell killing [13, 24] -3.28% | Potency [14]

CC(C)OC(=O)OCOP(=O)(CO[C@H](C)Cn1cnc2c(N)ncnc21)OCOC(=O)OC(C)C
inactive: Potency [1] | Potency [2] | Potency [3] | Potency [4] | Potency [5] | Potency [6] | Potency [7] | Potency [8] | Potency [9] | Potency [10] | Potency [11] | Potency [12] | activity, negative = cell killing [13, 17] -7.36% | activity, negative = cell killing [13, 18] -12.2% | activity, negative = cell killing [13, 23] -9.04% | activity, negative = cell killing [13, 19] -6.09% | Potency [14]
